The list is not random: actives were taken first. Their share in the collection is about 27%.
CYP2C9 inhib = inhibitors of human CYP2C9. P11712. CYP2C9 Supersomes, luciferin-H conversion, luminescence. inhibition, % at 5 µM. 20% of 96,000 active;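 active = blocking of liver enzyme CYP2C9 beyond about 50% at 5 µM, limit read from the data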
CYP2C19 activ = increases human CYP2C19 enzyme activity; P33261; recombinant CYP2C19, luciferin-H EGE luminescence; active compounds read high; 0 = fully inhibited enzyme, 1 = untreated enzyme; activation factor at 5 µM; 96,000 tested, under 10 active; AID 1025;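 active = activation factor of at least 2 at 5 µM in the primary screen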
Target sequence (P33261 whole entry, looked up): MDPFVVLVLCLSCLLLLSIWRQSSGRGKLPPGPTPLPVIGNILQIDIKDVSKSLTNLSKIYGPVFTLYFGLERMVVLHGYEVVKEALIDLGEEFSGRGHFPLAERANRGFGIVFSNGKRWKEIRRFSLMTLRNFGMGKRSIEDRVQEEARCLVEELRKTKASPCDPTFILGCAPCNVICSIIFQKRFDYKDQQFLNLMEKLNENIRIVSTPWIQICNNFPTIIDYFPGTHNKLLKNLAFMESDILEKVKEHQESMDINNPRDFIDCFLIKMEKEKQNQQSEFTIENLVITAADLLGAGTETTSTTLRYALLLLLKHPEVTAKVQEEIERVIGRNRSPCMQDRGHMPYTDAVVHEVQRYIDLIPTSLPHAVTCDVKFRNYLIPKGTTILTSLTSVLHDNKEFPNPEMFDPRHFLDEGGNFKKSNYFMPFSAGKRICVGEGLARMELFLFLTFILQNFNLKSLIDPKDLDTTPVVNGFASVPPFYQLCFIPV
CYP2C9 act = activators of human CYP2C9; activation factor at 5 µM; P11712; AID 1024; 1.4% of 96,000 active; recombinant CYP2C9, luciferin-H conversion, luminescence; active compounds read high; factor 1 = untreated enzyme, 0 = blocked;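 active = activation factor of 2 or more for CYP2C9 at a 5 µM dose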
Cav32 inh = blocks human Cav3.2 T-type calcium channel. Cav3.2-expressing cells, Fluo-4 calcium fluorescence FDSS; active compounds read low. B-score at 10 µM. 4% of 100,000 active;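 active = single-dose well whose peak fluorescence ratio is a statistical outlier from its plate by either plate-standardised score or position-corrected B-score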
CYP2C19 inh = human CYP2C19 inhibition | P33261 | CYP2C19 Supersomes, luciferin-H EGE luminescence, 30 min | inhibition, % at 5 µM | 21% of 96,000 active;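 active = CYP2C19 inhibition above a set limit at 5 µM in the primary screen, cut at about 50% in these data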
A number is an active result; - = inactive; . = no result shown.

SMILES	CYP2C9 inhib	CYP2C19 activ	CYP2C9 act	Cav32 inh	CYP2C19 inh
CC1(C)CC(=O)C(C=NCC2CCNCC2)=C(O)C1	-	-	-	-	-
Cc1ccnc(NC(=O)COC(=O)C2COc3ccccc3O2)n1 (stereo unspecified)	-	-	-	-	-
CC1CCc2nc(NC(=O)C3CCCO3)sc2C1 (stereo unspecified)	-	-	-	-	-
O=C(Nc1ccccc1)c1ccc(S(=O)(=O)NCc2ccco2)cc1	-	-	-	-	-
C=CCn1c(SCC(N)=O)nnc1-c1cccc(Br)c1	-	-	-	-	-
CC(Sc1nc(NCc2ccccc2)nc(N2CCOCC2)n1)C(=O)Nc1ccccc1 (stereo unspecified)	80	-	-	.	-
COc1cc(OC)cc(C(=O)OCC(=O)Nc2ccc(N3CCCCC3)cc2)c1	-	-	-	-	-
COCCn1ccc(O)c(Cc2ccccc2)c1=O	-	-	-	-	-
Cn1cc(C(=O)c2ccc(Cl)cc2Cl)cc1C(=O)N/N=C(\N)COc1cccc(C(F)(F)F)c1	62	-	-	-8.4	64
O=C(O)c1cc(O)ccc1-c1ccc(O)cc1	-	-	-	-	-
CCOc1cc(CN2CCSCC2)ccc1O	-	-	-	-	-
CCOC(=O)N1CCC(N2C(=O)c3ccccc3C2Nc2ccc(C)cc2)CC1 (stereo unspecified)	-	-	-	-	-
CN(Cc1ccccc1)Cc1nc2c(c(=O)n(C)c(=O)n2C)n1Cc1ccc(Cl)cc1	50	-	-	.	-
CCOc1ccc2nc(NC(=O)CSc3nc4ccccc4c(=O)n3Cc3ccco3)sc2c1	-	-	-	-	-
COc1ccc(CN(C(=O)CSc2nnc(-c3ccccc3C)o2)c2ccc(F)cc2)cc1	.	.	.	-4.7	.
Cc1cc(Nc2nc3ccccc3nc2Cl)n(-c2ccccc2)n1	-	-	-	-	-
CCOc1ccc(S(=O)(=O)NCCSCc2ccco2)cc1	-	-	-	-	-
Cc1cccc2cc(CN(CCN3CCOCC3)C(=O)NCc3ccccc3)c(=O)[nH]c12	-	-	-	-	-
COc1ccc(-c2cc(C(F)(F)F)nc(SCC(=O)NCc3cccs3)n2)cc1	-	-	-	-	-
COc1cc(C(=O)N2CCC(n3cnc4cc(F)ccc43)CC2)cc(OC)c1OC	-	-	-	-	-
O=C(c1ccc(F)cc1)c1ccc(N2CCCC2)cc1	-	-	-	-	-
Cc1ccc(C(C#N)c2ccc(C(=O)c3ccc(F)cc3)cc2)cc1 (stereo unspecified)	59.7	-	-	-	-
CCOc1cc(CNc2ccc3c(c2)CCC3)ccc1O	77.4	-	-	-	90.8
Cn1c(C(=O)NCCc2c[nH]c3ccccc23)cc2sccc21	-	-	-	-5.3	54
CCOC(=O)N1CCN(C(=O)c2cnn3c(C(F)F)cc(-c4ccc(C)cc4)nc23)CC1	-	-	-	-	-
SMILES	CYP2C9 inhib	CYP2C19 activ	CYP2C9 act	Cav32 inh	CYP2C19 inh
CC1(C)C(=O)N(OCc2ccccc2)C(C)(C)C(=O)N1OCc1ccccc1	-	-	-	.	57
CCOc1cc(C)ccc1OCc1nnc(SCC(=O)c2cccc([N+](=O)[O-])c2)n1C	-	-	-	-	-
COCCNC(=O)c1cc(-c2ccc(Cl)c(Cl)c2)on1	-	-	-	-	-
Cc1nn(Cc2ccc(Cl)cc2Cl)c(C)c1NC(=O)c1sc2ccccc2c1Cl	-	-	-	-	-
O=C(Nc1ccccc1Cl)N1CCn2c(nc3ccccc32)C1	-	-	-	-	52
O=S(=O)(c1ccccc1)N1N=C(c2cccs2)CC1c1ccc(F)cc1 (stereo unspecified)	-	-	-	-	-
C=CCn1c(SCC(=O)Nc2sccc2C(N)=O)nc2sc(C)c(C)c2c1=O	.	.	.	-	.
COCCCNc1nc2ccccc2nc1NS(=O)(=O)c1cccs1	94.0	-	-	-	-
COc1ccc(OC)c(NC(=O)C2CC(C)=C(C)CC2C(=O)O)c1 (stereo unspecified)	61	-	-	-	-
CCOc1cc(S(=O)(=O)N2CCCCCC2)ccc1F	-	-	-	-	87.3
Cc1cc(NS(=O)(=O)c2ccc(NC(=O)Nc3ccc4c(c3)OCO4)cc2)no1	.	.	.	-	.
Cc1ccc(-c2cc(C(F)(F)F)n3ncc(C(=O)NCc4ccco4)c3n2)cc1	54	-	-	-	-
CC(/C=N/NC(=O)c1cc(-c2ccncc2)nc2ccccc12)=C\c1ccco1	100	-	-	.	96
COc1ccc(NC2CC(=O)N(CCc3ccccc3)C2=O)cc1 (stereo unspecified)	.	.	.	-	.
O=C(O)CCSCc1ccccc1F	-	-	-	-	-
COCCCNC(=O)c1ccccc1NS(C)(=O)=O	-	-	-	-	-
CCOC(=O)C1=C(C)N=c2s/c(=C3\C(=O)Nc4ccccc43)c(=O)n2C1c1ccc2c(c1)OCO2 (stereo unspecified)	59	-	-	.	-
Cc1ccc(-c2noc(C3CCCN(C(=O)C4CCCCC4)C3)n2)o1 (stereo unspecified)	59.6	-	-	-	53.1
COc1ccc(-c2cc(C(F)(F)F)n3nc(C(=O)NCc4ccco4)cc3n2)cc1	-	-	-	-	-
CCC1SC2=NC(C)=C(C(=O)OC)C(c3cccs3)N2C1=O (stereo unspecified)	-	-	-	-	90
CCN(CC)c1ccc(/C=N/n2c(C)cc(C)cc2=O)cc1	-	-	-	-	-
C/C(Sc1nnc(Cc2ccccc2)o1)=C(/O)c1ccccc1	68	-	-	-	61
COc1ccc(S(=O)(=O)NCCSCc2ccco2)cc1	-	-	-	-	89
COCCCn1c(N)c(-c2nc3ccccc3n2C)c2nc3ccccc3nc21	66.1	-	-	-	70.5
CCOC(=O)C1CCN(S(=O)(=O)c2cccc(-c3cn4cc(C)ccc4n3)c2)CC1	-	-	-	-	52
SMILES	CYP2C9 inhib	CYP2C19 activ	CYP2C9 act	Cav32 inh	CYP2C19 inh
N/C(=N\OC(=O)C(c1ccccc1)c1ccccc1)c1cccnc1	51	-	-	-	-
C=CCn1c(SCc2ccc(F)cc2)nc2c1c(=O)[nH]c(=O)n2C	-	-	-	-	57.5
Cc1cc(C)n(S(=O)(=O)c2ccc3ccccc3c2)n1	-	-	2.3	-	61.3
O=C(O)c1oc2ccccc2c1CN1CCN(c2ccccc2)CC1	-	-	-	-	-
Cc1cc(C)c(CSc2ncc(-c3ccc([N+](=O)[O-])cc3)[nH]2)c(C)c1	65	-	-	-	-
COc1ccc(NC(=O)CN2CCN(CC(=O)Nc3ccc4c(c3)OCO4)CC2)cc1	-	-	-	-	-
COc1ccccc1-c1nn2c(-c3ccc(C(C)(C)C)cc3)nnc2s1	56	-	-	.	-
CCOc1ccc2[nH]c(=O)c(CN(Cc3ccco3)C(=O)c3cccc(F)c3)cc2c1	-	-	-	-	-
Cc1cc(N2CCN(c3ccccc3)CC2)nc(-c2ccccc2)n1	-	-	-	-	86
